The structures appear in SMILES notation. Results filed as inconclusive are left out. A call without a number means that no potency is given here. Calls of active or inactive are those of the source. The call rests on the fitted dose curve; in most records, active means well fitted activation curve with a large enough effect in the repeat runs; inconclusive means weak or mixed curves; inactive means flat fitted curve, though single readings scatter.
Potency means the concentration at half of the fitted maximal effect.

The assay in a line: A CellTox Green Cytotoxicity Assay to monitor cytotoxicity in HEK293 cells - 16 hour (AID 1224888). Further: nearly all actives have a fitted effect of over 35% in size. Particulars: CellTox Green fluorescence; series mostly up to 76.8 µM. An excerpt: National Center for Advancing Translational Sciences [NCATS]
NIH Chemical Genomics Center [NCGC]
U.S. Environmental Protection Agency [EPA]
National Institutes of Environmental Health Sciences [NIEHS]
National Toxicology Program [NTP]
Cell-based models are critical for drug discovery. Determining the natural cytotoxic effects resulting from test compounds is an essential research activity. A CellTox Green Cytotoxicity Assay to monitor cytotoxicity in real time of continues cell culture during 40 hours of the compound treatment was used to screen Tox21 10K library compounds in Hek293 cells. CellTox Green Cytotoxicity Assay is a nonlytic, homogeneous, biofluorescent method to measure cytotoxicity in cell culture after experimental manipulation. The assay system uses a proprietary asymmetric cyanine dye that is excluded from viable cells but preferentially stains the dead cell's DNA. […] Viable cells produce no appreciable increases in fluorescence. Therefore, the fluorescence signal produced by the binding interaction with dead cell DNA is proportional to cytotoxicity.
The mixture of Hek293 cell suspension and reagents were dispensed at 600cells/6 ul/well in 1536-well tissue culture treated black solid bottom plates using a Multidrop dispenser. After the assay plates were incubated at a 37 C/5% CO2 incubator for 5 hours, 23 nL of compounds dissolved in DMSO, positive and negative controls was transferred to the assay plate by a pintool work station. The plates were incubated at 37 C for 40 hours. The fluorescence intensity were measured at 0h, 8h, 16h, 24h, 32h and 40h time points using ViewLux plate reader during compound treatment.
Take `CCOP(=S)(OCC)SCCS(=O)(=O)CC`: the Potency entry is “inactive”. With `O=c1c(C2CC(c3ccc(-c4ccc(Br)cc4)cc3)Cc3ccccc32)c(O)sc2ccccc12` (stereo not given) the entry was “inactive”; with `CC1(C)C(/C=C(\Cl)C(F)(F)F)C1C(=O)OC(C#N)c1cccc(Oc2ccccc2)c1` (stereo not given), “inactive”; with `O=C/C(Cl)=C(/Cl)C(=O)O`, “inactive”. `CC(C)(C)C(O)C(Oc1ccc(-c2ccccc2)cc1)n1cncn1` (stereo not given): the Potency entry was “inactive”.

In the case of `ClC1=C(Cl)[C@]2(Cl)[C@@H]3[C@@H](Cl)[C@@H](Cl)C[C@@H]3[C@@]1(Cl)C2(Cl)Cl`, the Potency result is “inactive”.

As to `O=c1oc2ccccc2c(O)c1Cc1c(O)c2ccccc2oc1=O`, the Potency result is “inactive”. For the molecule `c1ccc(Nc2ccc3ccccc3c2)cc1`, the Potency entry was “inactive”. `ClC(Cl)=C(c1ccc(Cl)cc1)c1ccc(Cl)cc1`: the Potency result was “inactive”.

With `OC(c1ccc(Cl)cc1)(c1ccc(Cl)cc1)C(Cl)(Cl)Cl`, the Potency entry was “inactive”.

For the molecule `O=C(NC(=O)c1c(F)cccc1F)Nc1cc(Cl)c(OC(F)(F)C(F)F)c(Cl)c1`, the Potency entry is “inactive”. With `COCC(=O)N(c1c(C)cccc1C)[C@H](C)C(=O)OC` the entry was “inactive”; with `COP(N)(=S)OC`, “inactive”; with `Cc1cc(N=Nc2ccccc2C)ccc1N`, “inactive”.

As for `Cn1[nH]nnc1=S`, the Potency entry is “inactive”. With `Clc1ccc(CSC(Cn2ccnc2)c2ccc(Cl)cc2Cl)cc1` (stereo not given) the entry was “inactive”; with `COc1ccc(/C(=C/C(=O)N2CCOCC2)c2ccc(Cl)cc2)cc1OC`, “inactive”.

Turning to `Nc1ccc([N+](=O)[O-])cc1Cl`, the Potency entry was “inactive”. With `CN(C)C(=S)S` the entry was “inactive”; with `CC(C)(C)OO`, “inactive”.

`N#CCCC(Br)(C#N)CBr` (stereo not given): the Potency was 54.9 µM (active).

For `Cl/C=C\CCl`, the Potency entry is “inactive”. With `COS(=O)(=O)c1ccc(C)cc1` the entry was “inactive”; with `CC(C)CCCCCCCOP(=O)(Oc1ccccc1)Oc1ccccc1`, “inactive”. On to `Oc1ccc(C(c2ccc(O)cc2)(C(F)(F)F)C(F)(F)F)cc1`, for which the Potency entry is “inactive”.

For the molecule `Cc1ccc(CCl)cc1`, the Potency entry is “inactive”.

With `COc1cccc2c1C(=O)c1c(O)c3c(c(O)c1C2=O)C[C@@](O)(C(=O)CO)CC3OC1CC(N2CCOC(OC)C2)C(O)C(C)O1` (stereo not given in full), the Potency entry is “inactive”. With `Cn1cc(C2=C(c3cn(C4CCN(Cc5ccccn5)CC4)c4ccccc34)C(=O)NC2=O)c2ccccc21` the entry was “inactive”. With `COC(=O)N(C(=O)N1CO[C@@]2(C(=O)OC)Cc3cc(Cl)ccc3C2=N1)c1ccc(OC(F)(F)F)cc1` the entry was “inactive”; with `CCCN(CCC)c1c([N+](=O)[O-])cc(S(N)(=O)=O)cc1[N+](=O)[O-]`, 52.2 µM (active). With `Oc1ccc(C2(c3ccc(O)cc3)c3ccccc3-c3ccccc32)cc1` the entry was “inactive”; with `CC(C)CC(C)N` (stereo not given), “inactive”; with `CCOCn1c(-c2ccc(Cl)cc2)c(C#N)c(Br)c1C(F)(F)F`, “inactive”.

As to `CC(=O)[O-].CC(=O)[O-].O.O.[Cd+2]`, the Potency entry was “inactive”. With `ClC(Cl)=C(Cl)Cl` the entry was “inactive”. With `CC[C@H]1C[C@@H]2C[C@H]3c4[nH]c5ccc(OC)cc5c4CCN(C2)[C@@H]13` the entry was “inactive”; with `CCN(CC)c1c([N+](=O)[O-])cc(C(F)(F)F)c(N)c1[N+](=O)[O-]`, “inactive”.

In the case of `CCCCCCCCCCCCCN1CC(C)OC(C)C1` (stereo not given), the Potency result is “inactive”. With `Cc1ccc(C(=O)Cl)cc1` the entry was “inactive”; with `O=[N+]([O-])c1ccc(Oc2ccc(C(F)(F)F)cc2[N+](=O)[O-])cc1`, “inactive”.

The values are drawn from PubChem BioAssay (Tox21).
